Data on 45 compounds can be found in PubChem BioAssay AID720504 (National Center for Advancing Translational Sciences (NCATS), 2013).

Molecules are shown by their SMILES. The whole screen tested about 360,000 compounds, of which about 10,000 (2.8%) were called active. Inconclusive results (about 4%) are left out. Shown is part of a subset that was picked to be rich in actives. A number with no mark means an inactive call. Calls come from the whole dose curve; as a rule, active = well fitted inhibition curve with a large enough effect; inconclusive = small, poorly fitted or top-dose-only effect; inactive = flat fitted curve, though single readings scatter.
% is set by controls: 0 for no effect and ±100 for the full control effect; potency is the fitted concentration of half-maximal effect.

Chain of Serine/threonine-protein kinase PLK1 (Homo sapiens) (P53350 whole entry, looked up, the tested form may be a part): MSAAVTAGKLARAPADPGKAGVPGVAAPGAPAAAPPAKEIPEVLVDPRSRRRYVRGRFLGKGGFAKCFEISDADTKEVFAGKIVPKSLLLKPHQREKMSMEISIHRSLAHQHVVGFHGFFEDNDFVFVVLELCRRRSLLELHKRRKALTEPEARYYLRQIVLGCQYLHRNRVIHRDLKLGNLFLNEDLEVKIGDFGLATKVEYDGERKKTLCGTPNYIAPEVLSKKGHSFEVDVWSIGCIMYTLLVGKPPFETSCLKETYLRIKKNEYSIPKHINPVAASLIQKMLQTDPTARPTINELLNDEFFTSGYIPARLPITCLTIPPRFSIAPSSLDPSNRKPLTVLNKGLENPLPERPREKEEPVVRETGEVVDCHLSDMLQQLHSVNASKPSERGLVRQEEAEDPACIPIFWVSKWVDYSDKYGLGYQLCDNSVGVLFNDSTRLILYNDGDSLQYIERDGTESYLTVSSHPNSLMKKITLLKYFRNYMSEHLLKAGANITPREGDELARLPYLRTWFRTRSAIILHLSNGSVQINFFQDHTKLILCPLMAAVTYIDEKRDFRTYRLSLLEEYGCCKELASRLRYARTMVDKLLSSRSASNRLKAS

This test deals with Serine/threonine-protein kinase PLK1 (Homo sapiens) (UniProt P53350). Put plainly: qHTS for Inhibitors of PLK1-PDB (polo-like kinase 1 - polo-box domain): Primary Screen. For max response, negative = inhibition: series mostly up to about 57 µM. Note: nearly all actives have a fitted effect of over 65% in size. As to conditions: Plk1 PBD binding of FITC phosphopeptide, fluorescence polarization. From the text:
The polo-like kinase 1 (Plk1) is a member of a conserved subfamily of serine / threonine protein kinases that plays a pivotal roles in cell proliferation. It has a C-terminal non-catalytic region called the polo-box domain (PBD) that plays a crucial role in the subcellular localization of the Plk1. […] Furthermore, depletion of the overexpressed Plk1 by RNAi efficiently induces apoptotic cell death in cancer and reduces tumor growth in mouse xenograft models. Thus, targeting Plk1 is an appealing strategy for anti-cancer therapy. Therefore, this project aimed to screen the Molecular Libraries Small Molecule Repository (MLSMR) using a novel approach to find inhibitors that target the Plk1 PBD instead of the conventional N-terminal catalytic domain. This project employed a fluorescence polarization (FP) assay using a FITC-conjugated phospho-9-mer (p-9-mer) peptide and purified human Plk1 PBD protein. The identified small molecule inhibitors of Plk1 PBD can then further be developed into useful tools for biomedical and clinical research that complements or replaces current relevant disease therapy. NIH Chemical Genomics Center [NCGC] NIH Molecular Libraries Probe Centers Network [MLPCN] MLPCN Grant: MH100728 Assay Submitter (PI): Kyung Lee, NCI
Four microliter of 25 nM FITC-p-9-mer + 60 nM Plk1 PBD in buffer solution (final concentrations 25 nM and 60 nM respectively) or 4 uL of 25 nM FITC-p-9-mer (final concentration 25 nM) in buffer will be dispensed into a 1,536 Greiner medium-binding black solid plate. Small molecules at final concentrations of 18 nM to 57 uM and positive control phospho-9-mer (sequence: Ac-PPLHSpTAI-NH2) at final concentrations 26 nM to 57 uM and phospho-13-mer (sequence: Ac-[…]pTAI-NH2) at final concentrations of 1 nM to 2.3 uM will be pin-transferred (23 nL) to the plate via a Kalypsys pin-tool robotics equipped with a 1,536-pin array. The reaction plate will be centrifuged for 1 min at 1000 rpm and incubated at room temperature for 10 min. The FITC fluorescence signals will be read using the PerkinElmer ViewLux plate reader at 480 / 20 nm excitation and 540 / 20 nm S and P polarization emission wavelengths. Reagent bottles will be kept submerged into 4 °C recirculating chiller bath and all liquid lines will be covered with aluminum foil to minimize degradation. Library plates will be screened starting from the lowest to the highest concentrations to minimize compound carryover. Vehicle only plates, with DMSO being pin-transferred instead of compound solutions, will be included regularly throughout the screen to record any systematic shifts in assay signal.
For orientation: Quantitative high-throughput screening tests each substance at several concentrations.
For the compound `O=S(=O)(NCc1ccccc1)c1ccc(S(=O)(=O)N2CCCC2)cc1`, the Potency was 26.7 µM (active). Regarding `OCCNc1nc(Nc2ccc(Cl)c(Cl)c2)nc2ccccc12`, the max response, negative = inhibition is -0.568%. The same measure, in the same setting: under `O=C(c1ccc(CSc2ccccc2)cc1)N1CCCCCC1` stands -2.73%. In the case of `Cc1c(NC(=O)CSc2nnc(-c3cccnc3)n2N)c(=O)n(-c2ccccc2)n1C`, the max response, negative = inhibition is -7.37%. As to `CC(CNC(=O)c1ccc(Br)o1)NC(=O)c1ccc(Br)o1` (stereo not given), the Potency was 2.99 µM (active). On to `CCCc1nc2c3ccccc3ccn2c1Cc1ccccc1C(F)(F)F`, for which the max response, negative = inhibition was -6.42%. Still for that read-out and setting: under `Cc1ccc(NC(=O)[C@H](Cc2ccccc2)NC(=O)CC[C@H]2O[C@@H](n3ccc(=O)[nH]c3=O)[C@H](O)[C@@H]2O)cc1C` stands -5.11%.

With `COc1cc2c(=O)n(C)c3ccccc3c2cc1OC`, the max response, negative = inhibition is -8.91%.

As to `Cc1noc(C)c1CCC(=O)N1CCCC(CO)(Cc2ccccc2)C1` (stereo not given), the max response, negative = inhibition was -15.4%. On to `Nc1cc(N)nc(SCC(=O)Nc2cccc(S(=O)(=O)N3CCCCC3)c2)n1`, for which the max response, negative = inhibition is -3.4%.

Turning to `COc1ccc(-c2cc(C(=O)N3CCN(Cc4ccc5c(c4)OCO5)CC3)on2)cc1OC`, the Potency was 5.97 µM (active).

As for `COC(=O)c1ccc(COC(=O)c2c(C)nn(Cc3ccccc3Cl)c2Cl)o1`, the max response, negative = inhibition was -10.8%.

For the compound `CC(C)c1ccc(NC(=S)NC2CC3C=CC2C3)cc1` (stereo not given), the max response, negative = inhibition is -23.1%. As for `Cc1ccc(-c2nn(-c3ccccc3)cc2/C=C2\SC(=S)N(CCCCCC(=O)O)C2=O)o1`, the max response, negative = inhibition was 165%. As for `O=C(CSc1nc2ccccc2o1)N1CCN(c2ccccc2)CC1`, the max response, negative = inhibition was -6.93%. Take `CSc1ccc(CNC(=O)C2(C)CCCN2C)cc1` (stereo not given): the max response, negative = inhibition is -4.46%. Regarding `CCCOc1ccc(C2C(C(=O)c3ccc(C)o3)=C(O)C(=O)N2CCCn2ccnc2)cc1` (stereo not given), the Potency was 23.8 µM (active). For the compound `COc1ccc(C(=O)N2CCCCC2c2cc(C(=O)Nc3ccc(F)c(Cl)c3)no2)cc1` (stereo not given), the max response, negative = inhibition is -10.1%. Take `CN(C(=O)COC(=O)Cc1ccccc1[N+](=O)[O-])C1CCS(=O)(=O)C1` (stereo not given): the max response, negative = inhibition was 1.07%. On the same count and under the same terms, under `O=C(CN1CCOCC1)Nc1cccc([N+](=O)[O-])c1` stands -23.6%; under `NC(c1csc(NC(=O)Nc2cccc(C(F)(F)F)c2)n1)C1CCCCC1` (stereo not given), -5.95%; under `COc1ccc(OCC(=O)NNC(=O)C2CCC2)cc1`, 3.29%.

For `c1cc(-c2ccc3[nH]ccc3c2)n2ccnc2c1`, the max response, negative = inhibition was -9%.

Consider `C=CCOc1ccc(/C=C2\SC(=S)N(CCC(=O)O)C2=O)cc1`, for which the Potency is 26.7 µM (active). As to `CCCS(=O)(=O)NC(=O)C1(C)CCCN(C(=O)c2ccnc(Cl)c2)C1` (stereo not given), the max response, negative = inhibition is 3.92%. The same measure, in the same setting: under `Cc1nccn1-c1ccc(NC(=O)[C@H]2O[C@@H](n3cnc4c(N)ncnc43)[C@H](O)[C@@H]2O)cc1` stands -3.34%. On the same count and under the same terms, for `Cc1ccc(-c2nc3ccc(Cl)cn3c2Cc2ccccc2)cc1` the value was -1.46%.

Take `C[C@H]1CN([C@@H](C)CO)S(=O)(=O)c2ccc(-c3cccc(F)c3)cc2O[C@@H]1CN(C)C`: the max response, negative = inhibition is 2.78%. Same read-out and setting: for `CCCCN(C(C)=O)c1ccc2c(c1)C1CC2CCN1Cc1ccccc1` (stereo not given) the value was -11%; for `CCN(C(=O)CSc1ncn[nH]1)c1cccc2ccccc12`, -2.53%. Take `O=[N+]([O-])c1ccccc1S(=O)(=O)Nc1cccc2cccnc12`: the max response, negative = inhibition is -7.49%. As for `CC(C)(C)c1cc(C(=O)NCc2cccnc2)ccn1`, the max response, negative = inhibition was -6.13%. On the same count and under the same terms, under `C[C@@H]1CN([C@@H](C)CO)C(=O)c2cc(NS(C)(=O)=O)ccc2O[C@@H](C)CCCCO[C@H]1CN(C)C(=O)Nc1ccc2c(c1)OCO2` stands -18.5%. As to `CS(=O)(=O)/C(C#N)=C/c1cccn1S(=O)(=O)c1ccc([N+](=O)[O-])cc1`, the max response, negative = inhibition was -19.8%. Regarding `CCOc1ccc2nc(NCCNC(=O)C(C)(C)C)c(C)cc2c1`, the Potency is 26.7 µM (active). For the compound `O=C(Nc1ccc(N2CCCCC2)cc1)c1cc(S(=O)(=O)N2CCOCC2)ccc1F`, the max response, negative = inhibition is 1.97%. `COc1ccc(Cn2c(=O)oc3ccccc32)cc1`: the max response, negative = inhibition was -4.16%.

Turning to `N#Cc1c(-c2ccccc2)cc(-c2ccccc2)nc1SCC(=O)O`, the Potency was 21.2 µM (active). In the case of `COc1ccc(CN2C[C@H]3CON(C)[C@H]3C[C@H]2c2ccc(-c3cccc(F)c3)cc2)cc1`, the max response, negative = inhibition was 5.3%. As for `c1cc(-c2nn[nH]n2)ccc1CN1CCCCC1`, the max response, negative = inhibition is -9.14%. For `COc1ccc(C2C(C#N)=C(/N=C/N3CCOCC3)OC3=C2C(=O)CC(C)(C)C3)cc1OC` (stereo not given), the max response, negative = inhibition was -6.22%. Same read-out and setting: for `COC(=O)C[C@H]1C=C[C@H](NC(=O)c2ccc(F)cc2)[C@@H](CO)O1` the value was -25.2%.

On to `O=C(COc1ccccc1F)Nc1nc(-c2ccccn2)cs1`, for which the Potency is 11.9 µM (active). As to `CCNC(=O)C1(C)CCCN(C(=O)c2ccc3ccccc3n2)C1` (stereo not given), the max response, negative = inhibition is -13.8%. Take `COCCNC(=O)C1(C)CCCN(Cc2cccc(F)c2)C1` (stereo not given): the max response, negative = inhibition was -4.61%.
